From PubChem BioAssay (NCI)
Compounds without any hit were thinned out: in the full panel of roughly 79,000, 15% have a hit. Unmarked numbers belong to inactive results. Calls of active or inactive are those of the source. No stated cut-off is given here; in the data, active means growth inhibition above about 70%; inactive means the rest.

Assay: NCI Yeast Anticancer Drug Screen. Data for the bub3 strain (AID 167)
Details: S. cerevisiae bub3 mutant strain, at 50.0 µM, hits give high values
How it was run: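 Inhibition values come from growth of compound-treated mutant yeast normalised to vehicle-treated controls.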

Compound	growth inhibition
O=C(Oc1ccccc1)C1CCCCC1C(=O)Oc1ccccc1 (configuration not stated)	-4.5%
Cc1cccc2c1C1c3c(C)cccc3C(O)CC1CC2O (configuration not stated)	33.5%
CC(C)c1cc2c(cc1O)C(O)C1(O)CCCC(C)(C)[C@H]1CC2 (some centres not stated)	93% (active)
C/C=C/c1ccc(OCC(=O)O)c(OC)c1	98.8% (active)
Nc1ccc(S(=O)(=O)NCc2nccs2)cc1	31.7%
N#CC(NNC(=O)c1ccccc1O)c1c(O)ccc2ccccc12 (configuration not stated)	56.1%
Oc1ccc(Cl)cc1Cc1cc(Cl)cc(Cc2cc(Cl)ccc2O)c1O	96.7% (active)
O=C1CN(CCN2CCOCC2)CC(=O)N2Cc3ccccc3CN12	68.5%
CC1CCC(SC2CC(=O)CCC2=O)CC1 (configuration not stated)	98.7% (active)
Clc1ccc(OCC2CO2)c(Cl)c1 (configuration not stated)	14.9%
CN=C(N)N/N=C(\C)c1ccc2c(ccc3ccccc32)c1	88.3% (active)
Cc1cc(O)c(/C=N/c2nc(-c3cccc([N+](=O)[O-])c3)cs2)c(=O)o1	37.7%
COc1cccc2c1OC(c1ccc(Cl)cc1)C([N+](=O)[O-])=C2 (configuration not stated)	85.5% (active)
COc1ccc(C(=O)C2C(=O)C(=O)OC2C2OC(=O)C(=O)C2C(=O)c2ccc(OC)cc2)cc1 (configuration not stated)	3.05%
CCCCCCCCCCCCCCCCOc1ccc(S(=O)(=O)N/N=c2/sc3ccc(S(=O)(=O)O)cc3n2C)cc1C(=O)O	68.8%
O=C(Nc1ccc(F)cc1)N1CCCCC1	17.3%
C[CH2][Sn]([CH2]C)([O]C(=O)c1cc(OC)c(OC)c(OC)c1)[O][Sn]([CH2]C)([CH2]C)[O]C(=O)c1cc(OC)c(OC)c(OC)c1	9.15%
